# Out of some 310,000 compounds screened, about 2,200 (0.71%) showed an effect of 50% or more. Effects have a minus sign here. What follows is part of a selection rich in strong results, with near analogues and random picks from the rest.
# Molecular target: human ether-à-go-go-related gene (hERG) potassium channel (human, UniProt Q12809)
# Test: primary screen, population patch clamp on CHO cells stably expressing hERG; higher = less effect of the substance
# Procedure: Briefly, Chinese hamster ovary (CHO) cells stably expressing the hERG channel were dislodged from tissue culture flasks and dispensed into PPC plates. […] During the recording, background leak currents were estimated by a 100 ms step to -80 mV from an initial holding potential of -70 mV and subtracted from the subsequent current measurement. The campaign was conducted in two phases using slight differences in recording protocol. In the first phase, the initial voltage pulse used a 100 ms step to -30 mV from a holding potential of -70 mV, a 2 s conditioning step to +25 mV, and a 2 s test step to -30 mV. During the second phase of the screen, the potential during the conditioning step was raised to +45 mV. In both phases of the campaign, a secondary voltage pulse was applied using the same parameters as the second phase initial pulse. The initial and secondary pulses were applied in the absence of compound, and upon application of 1 μM and 10 μM test concentrations. Small molecule effects on hERG current density were quantified by […].
# Sequence of human ether-à-go-go-related gene (hERG) potassium channel (Q12809 whole entry, looked up): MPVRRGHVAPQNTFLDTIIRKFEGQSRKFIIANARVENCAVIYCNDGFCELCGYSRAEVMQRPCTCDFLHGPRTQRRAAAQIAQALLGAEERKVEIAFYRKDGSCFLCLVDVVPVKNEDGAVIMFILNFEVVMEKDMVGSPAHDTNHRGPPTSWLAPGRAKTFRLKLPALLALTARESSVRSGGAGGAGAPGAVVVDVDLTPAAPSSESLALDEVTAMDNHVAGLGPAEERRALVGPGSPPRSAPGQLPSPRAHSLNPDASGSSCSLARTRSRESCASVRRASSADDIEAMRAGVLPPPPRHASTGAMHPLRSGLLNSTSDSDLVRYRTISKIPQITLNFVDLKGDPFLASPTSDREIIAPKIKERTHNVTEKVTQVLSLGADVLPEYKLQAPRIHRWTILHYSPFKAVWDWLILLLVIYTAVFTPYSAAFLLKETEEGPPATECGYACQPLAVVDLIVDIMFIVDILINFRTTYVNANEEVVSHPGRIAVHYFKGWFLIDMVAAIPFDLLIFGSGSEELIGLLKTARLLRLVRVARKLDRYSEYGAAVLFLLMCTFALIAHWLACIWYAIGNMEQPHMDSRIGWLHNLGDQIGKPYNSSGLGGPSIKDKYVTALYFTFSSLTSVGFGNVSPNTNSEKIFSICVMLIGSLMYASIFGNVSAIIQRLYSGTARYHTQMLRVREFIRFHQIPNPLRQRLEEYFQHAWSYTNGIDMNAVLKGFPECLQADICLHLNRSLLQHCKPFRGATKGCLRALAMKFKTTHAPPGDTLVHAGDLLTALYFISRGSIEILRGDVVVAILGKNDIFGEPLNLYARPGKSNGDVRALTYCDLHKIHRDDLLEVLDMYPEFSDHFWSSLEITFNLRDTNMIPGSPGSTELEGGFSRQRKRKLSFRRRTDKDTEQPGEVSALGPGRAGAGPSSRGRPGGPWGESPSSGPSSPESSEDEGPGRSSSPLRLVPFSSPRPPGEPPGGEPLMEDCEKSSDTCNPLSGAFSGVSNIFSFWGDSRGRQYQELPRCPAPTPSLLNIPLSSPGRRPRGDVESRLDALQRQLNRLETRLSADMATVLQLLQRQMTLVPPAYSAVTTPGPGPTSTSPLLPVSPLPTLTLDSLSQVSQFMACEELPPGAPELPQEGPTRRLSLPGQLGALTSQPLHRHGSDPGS
row,Compound,"hERG current change (%, negative = inhibition) at 1uM"
1,CC(=O)c1ccc(S(=O)(=O)N2CCN(c3ccccc3F)CC2)cc1,8.26%
2,N#Cc1c(N)n(CCc2ccc(F)cc2)c2nc3ccccc3nc12,19.9%
3,CCCCN(C(=O)c1ccc(Cl)cc1)C1CC2CCC(C1)N2C.Cl (centres unmarked),-15.6%
4,CCC(=O)N1CCN(c2ccnc3cc(Cl)ccc23)CC1,-25.7%
5,CSc1ccc(/C=N/NC(=O)CN2CCN(Cc3ccccc3)CC2)cc1,-60%
6,Cc1csc(N(C)C(=O)CSc2nnc(COc3ccccc3C)o2)n1,6.62%
7,Cc1nnc2ccc(-c3cccc(NC(=O)c4ccc(Br)o4)c3)nn12,-52.2%
8,Cc1ccc(N2CCN(c3ncccc3[N+](=O)[O-])CC2)c(C)c1,17.2%
9,CCN1CCN(c2ccc(S(=O)(=O)N3CCCCC3)cc2NC(=O)c2ccc(C)o2)CC1,-62.4%
10,CC(C)=CCN1CCN(Cc2ccc3nsnc3c2)CC1CCO (centres unmarked),4.93%
11,COc1ccc(CCN(C)CC(O)COC(c2ccc(F)cc2)c2ccc(F)cc2)cc1OC (centres unmarked),-79.9%
12,NS(=O)(=O)c1ccc(NC(=O)CSc2nc(Nc3ccccc3)nc(N3CCOCC3)n2)cc1,24.9%
13,CN1CCCN(Cc2nc(-c3cccc(C(F)(F)F)c3)no2)CC1,-15.4%
14,O=C(O)C(=O)O.O=C(c1ccccc1)c1ccc(OCCOCCN2CCN(Cc3ccccc3)CC2)cc1,-82.8%
15,CCCC(=O)Nc1c(-c2cccs2)c(=O)c2ccccc2n1C,5.25%
16,Cc1ccc2c(c1)c(C)c(C)n2CC(O)Cn1nnc2ccccc21 (centres unmarked),12.4%
17,C[C@]12CCC3C(CCC4=C/C(=N/OCC(=O)NC(CCC(=O)O)C(=O)O)CC[C@@]43C)C1CCC2O (some centres unmarked),10.5%
18,CC(C)(C)CN1CCNC(=O)C1CC(=O)NCCc1cnn(-c2ccccc2)c1 (centres unmarked),5.53%
19,CN1CCCCc2c1nc1ccccc1c2N.O=C(O)c1cncc(Br)c1,-79.7%
20,O=C(c1cccc([N+](=O)[O-])c1)N1CCN(c2ccc(Cl)cc2)CC1,2.13%

row,Compound,"hERG current change (%, negative = inhibition) at 1uM"
1,CC(C)Oc1ccc(Nc2ncnc3ccccc23)cc1.Cl,3.47%
2,Cc1cc(C)cc(NC(=O)CSc2nnc(CNC(=O)c3ccco3)n2C)c1,14.2%
3,S=C1NNC2(NN1)C1CC3CC(C1)CC2C3,12.4%
4,O=C(Cn1cnc(S(=O)(=O)N2CCCCC2)c1)Nc1ccc(OC(F)(F)F)cc1,11.7%
5,CCOC(=O)C1(CCc2ccccc2)CCN(Cc2ccc(O)cc2)CC1,-86.3%
6,COc1ccc(CCN(C(=O)/C=C/C(=O)O)C2CC(=O)N(c3ccccc3)C2=O)cc1 (centres unmarked),8.45%
7,Cc1ccc(Cl)cc1NC(=O)c1ccc(CSc2nnnn2C)cc1,9.74%
8,O=C(Nc1nnc(-c2ccccc2)s1)c1ccccc1F,13.3%
9,Cc1cc(C)cc(OCC(=O)Nc2ccc3c(c2)OCCO3)c1,15.5%
10,CC(C)CCCN1C(Nc2ccccc2)=NC[C@@H]1C,-0.21%
11,CCn1nc(NC(=O)COC)c2cc3cc(C)ccc3nc21,9.09%
12,CC(NC(=O)CCC(=O)N1CCCCCC1)c1ccccc1 (centres unmarked),16.8%
13,Cc1cccc(C(=O)NCCCn2ccnc2)c1C,4.84%
14,COC(=O)C1=C(C)N(C)C(C)=C(C(=O)OC)C1c1ccc(F)c(Br)c1,6.36%
15,CCN1C(=O)/C(=C2\C=Cc3cc(C)ccc3N2CC)OC1=S,14%
16,CC(C)[C@H](NC(=O)CCn1nnc2ccccc2c1=O)C(=O)O,17.3%
17,COc1ccc(N(C(=O)/C=C/c2ccc(OC)c(OC)c2)C2=CC3CCC(C2)N3C)cc1.Cl (centres unmarked),-42.8%
18,COCc1[nH]nc2c1C(c1ccc(OC)c(OC)c1)C(C#N)=C(N)O2 (centres unmarked),10.6%
19,CCOC(=O)C1(CCOc2ccccc2)CCN(Cc2ccc(C)o2)CC1,-32.8%
20,Cc1cccc2c1-c1sc(C(=O)NCCCN3CCC(C)CC3)cc1CO2,-5.27%

row,Compound,"hERG current change (%, negative = inhibition) at 1uM"
1,Cc1ccc(C(=O)Cn2c(N3CCOCC3)nc3c2c(=O)n(C)c(=O)n3C)cc1,5.32%
2,COCCN1C(=O)N[C@H](c2cccc(C(F)(F)F)c2)C(C(=O)OC)=C1C,5.44%
3,Cc1cccc(NC(=O)/C(=C\c2cccs2)NC(=O)c2ccccc2)c1,-65.1%
4,COc1ccc(NC(=S)N(CCCN2CCN(C)CC2)Cc2cccs2)cc1,-14%
5,COCCNc1c2c(nc3ccccc13)CCC2.Cl,-41.5%
6,COc1ccc(OC)c(CN2CCC(CO)(CCOc3ccccc3)CC2)c1,-30%
7,CC(C)OCCCNC(=O)COc1ccc2oc3c(c2c1)CCCC3,11.1%
8,O=C(NCc1ccc(F)cc1)c1c2c(nc3ccccc13)CCN(Cc1ccccc1)C2,0.811%
9,O=C(CSc1nnc(CNC(=O)c2ccccc2)o1)NCc1ccc2c(c1)OCO2,4.4%
10,COc1ccc(/C=N/NC(=O)c2ccccc2)cc1CN1CCN(c2ccc(F)cc2)CC1,-62.1%
11,CC(=O)Nc1cccc(N2CCCC2=O)c1,4.99%
12,Cc1ccc(C(=O)N/C(=C\c2cccs2)C(=O)N2CCN(C)CC2)cc1C,-77.2%
13,C#CCn1c(=NC(=O)c2ccccc2[N+](=O)[O-])sc2cc(S(C)(=O)=O)ccc21,13.3%
14,COc1ccc(C(=O)NC2CC2)cc1OC1CCN(Cc2cc(C)cc(C)c2)CC1,-57.7%
15,Cc1ccc(Cn2c(C3CCCN3c3nc(C)cs3)nc3cc(C(F)(F)F)ccc32)cc1 (centres unmarked),8.04%
16,O=C(NC1CC1)c1ccc(F)cc1Cl,14.2%
17,COc1ccc(-c2noc(CCC(=O)NCCCN3CCC(Cc4ccccc4)CC3)n2)cc1,-84.9%
18,O=C(CCc1nc(-c2ccccc2Cl)no1)NC1CCCC1,1.7%
19,Cl.OC(COc1ccccc1F)CN1CCC(Cc2ccccc2)CC1 (centres unmarked),-55.7%

# Reference: publication PMC4336329 (PLoS ONE, 2015)
